Data on eight compounds can be found in PubChem BioAssay (NCI).

Among the test systems are 786-0 renal; MALME-3M melanoma; UACC-257 melanoma; SK-MEL-2 melanoma; EKVX NSCLC; SN12C renal; TK-10 renal; ACHN renal; CAKI-1 renal; A498 renal; RPMI-8226 leukemia; OVCAR-8 ovarian; OVCAR-4 ovarian; SK-OV-3 ovarian; IGROV1 ovarian; OVCAR-3 ovarian; BT-549 breast; MDA-MB-435 melanoma; HCT-116 colon; HCC-2998 colon.
Assay in all cases: NCI-60 one-dose screen, 48 h (100 = growth as untreated, 0 = no growth, -100 = all killed)
What all share (conditions): 10 µM

SMILES strings stand for the structures. The panel holds about 83,000 compounds, 20% with a hit somewhere; the sample as a whole holds those more often.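 Single-concentration screen, 48 h exposure, 96-well plates. Endpoint: percent growth. Below 10 = active.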 A number with no mark means an inactive call. Active and inactive are the calls of the source.

On to `CC12OOC(C)(OO1)C2CCC(=O)NCCCNc1ccnc2cc(Cl)ccc12` (stereo not given), for which the growth in the test on 786-0 renal was -12.2% (active); with MALME-3M melanoma, -94.6% (active); in the test on UACC-257 melanoma, 96.2%; in the test on SK-MEL-2 melanoma it was 100%; with EKVX NSCLC, 85.6%; in the test with SN12C renal it was 91.9%. Also, the growth in the test with TK-10 renal was 23.4%; with ACHN renal it was -100% (active); in the test with CAKI-1 renal, -93.3% (active); in the test on A498 renal it was 114%; in the test on RPMI-8226 leukemia it was 39%; in the test with OVCAR-8 ovarian, 94.9%. For the same compound, the growth is -42.2% (active) in the test on OVCAR-4 ovarian; 103% with SK-OV-3 ovarian; 67.1% in the test with IGROV1 ovarian; -49.6% (active) in the test with OVCAR-3 ovarian; 121% in the test with BT-549 breast; 93.8% with MDA-MB-435 melanoma. In addition, the results for the growth in the test with HCT-116 colon and in the test on HCC-2998 colon were 3.56% (active) and 106%, respectively.

As to `O=C(/C=C/c1ccccc1Cl)c1nc2ccccc2n1Cc1ccc(F)cc1`, the growth with 786-0 renal is -95.3% (active); with MALME-3M melanoma, -80% (active); in the test with UACC-257 melanoma, -61.1% (active); with SK-MEL-2 melanoma, -68.5% (active); in the test on EKVX NSCLC, -91.6% (active); in the test with SN12C renal it was -89.4% (active). The growth in the test on TK-10 renal was -44.2% (active); with ACHN renal, -88% (active); in the test on CAKI-1 renal it was -40.5% (active); with A498 renal, 62.5%; in the test with RPMI-8226 leukemia it was -29.7% (active); with OVCAR-8 ovarian, -66.1% (active). Further, the growth with OVCAR-4 ovarian is 4.42% (active); in the test on SK-OV-3 ovarian, 8.31% (active); with IGROV1 ovarian, -78.1% (active); in the test on OVCAR-3 ovarian, -50.8% (active); with BT-549 breast, -92.2% (active); in the test on MDA-MB-435 melanoma, -46.7% (active). Moreover, the values for the growth with HCT-116 colon and with HCC-2998 colon were -96.3% (active) and -99.7% (active), respectively.

Turning to `COc1cc(OC)c(S(=O)(=O)N(CCCl)CCCl)cc1C(=O)/C=C/c1ccc(C)cc1`, the growth in the test with 786-0 renal was 14.2%; with MALME-3M melanoma, 83.5%; in the test on UACC-257 melanoma, 90%; with SK-MEL-2 melanoma, 92.3%; with EKVX NSCLC, 89.5%; in the test with SN12C renal, 53.6%. In addition, the growth in the test on TK-10 renal is 106%; in the test with ACHN renal, 64.9%; with CAKI-1 renal it was 65.3%; in the test with A498 renal it was 110%; with RPMI-8226 leukemia, 59.9%; with OVCAR-8 ovarian it was 54.2%. The growth in the test on OVCAR-4 ovarian was 52.2%; with SK-OV-3 ovarian, 74.5%; in the test with IGROV1 ovarian, 86.8%; in the test on OVCAR-3 ovarian, 112%; in the test on BT-549 breast, 93.8%; in the test with MDA-MB-435 melanoma it was 79.5%. Moreover, the growth in the test on HCT-116 colon is 58%; in the test on HCC-2998 colon, 93.6%.

For the compound `CC(=C\C(=O)Oc1ccc2c3c1OC1C(O)CCC4(O)C(C2)N(CC2CCC2)CCC314)/C=C1\CCCc2ccccc21` (stereo not given), the growth was 45.1% with 786-0 renal; 34.6% in the test on MALME-3M melanoma; -36.8% (active) with UACC-257 melanoma; 84.3% with SK-MEL-2 melanoma; 49.7% in the test on EKVX NSCLC; 60.9% with SN12C renal. In addition, the growth is 65.2% in the test with TK-10 renal; 84.9% in the test with ACHN renal; 41.7% in the test on CAKI-1 renal; 125% in the test with A498 renal; 30.1% with RPMI-8226 leukemia; 76.9% in the test on OVCAR-8 ovarian. Further, the growth in the test with OVCAR-4 ovarian was 55.6%; with SK-OV-3 ovarian, 80.9%; in the test on IGROV1 ovarian, 67.1%; with OVCAR-3 ovarian it was 77.2%; with BT-549 breast, 58.7%; in the test on MDA-MB-435 melanoma, 61.8%. Moreover, the growth in the test with HCT-116 colon is 28.6%; with HCC-2998 colon, 31.2%.

Regarding `O=C(/C=C/c1ccc(Cl)cc1Cl)c1nc2ccccc2n1Cc1ccc(F)cc1`, the growth is 19.8% in the test with 786-0 renal; 69.1% in the test with MALME-3M melanoma; 66.3% in the test with UACC-257 melanoma; 94.7% in the test on SK-MEL-2 melanoma; 35.6% in the test with EKVX NSCLC; 60.4% with SN12C renal. For the same compound, the growth is 93.6% in the test with TK-10 renal; 48.7% in the test with ACHN renal; 53.3% in the test on CAKI-1 renal; 94.8% in the test with A498 renal; -31.1% (active) in the test with RPMI-8226 leukemia; 56% in the test on OVCAR-8 ovarian. In addition, the growth was 63.2% in the test on OVCAR-4 ovarian; 103% in the test on SK-OV-3 ovarian; 47% in the test with IGROV1 ovarian; 31.7% with OVCAR-3 ovarian; 24.4% in the test on BT-549 breast; 43.9% in the test on MDA-MB-435 melanoma. Moreover, the growth in the test on HCT-116 colon was 7.22% (active); in the test with HCC-2998 colon, 27.3%.

As for `O=C(/C=C/c1ccc(F)cc1)c1nc2ccccc2n1Cc1ccc(Br)cc1`, the growth is -82.4% (active) with 786-0 renal; -77.9% (active) with MALME-3M melanoma; -17.4% (active) in the test on UACC-257 melanoma; -61.3% (active) in the test with SK-MEL-2 melanoma; -91.5% (active) with EKVX NSCLC; -40.4% (active) in the test with SN12C renal. The growth was -19.1% (active) in the test with TK-10 renal; -73.9% (active) with ACHN renal; -23% (active) with CAKI-1 renal; 58.6% in the test on A498 renal; -34.7% (active) with RPMI-8226 leukemia; -1.74% (active) in the test with OVCAR-8 ovarian. In addition, the growth in the test on OVCAR-4 ovarian was 19.2%; with SK-OV-3 ovarian, 30.2%; with IGROV1 ovarian, -35% (active); with OVCAR-3 ovarian it was -73.6% (active); in the test with BT-549 breast, -78.1% (active); in the test on MDA-MB-435 melanoma, -74% (active). Also, the growth in the test with HCT-116 colon was -79.4% (active); in the test on HCC-2998 colon, -97.6% (active).

As for `O=C(NC([Se])=NC1CCCCC1)c1ccc2c(c1)OCO2`, the growth in the test with 786-0 renal is 44.1%; in the test with MALME-3M melanoma, 57.3%; in the test on UACC-257 melanoma, 50.5%; with SK-MEL-2 melanoma, 99.6%; in the test with EKVX NSCLC, 56.8%; in the test with SN12C renal, 51.9%. In addition, the growth is 55.5% in the test with TK-10 renal; 17% in the test with ACHN renal; 39.6% in the test on CAKI-1 renal; 31.3% in the test on A498 renal; 63% with RPMI-8226 leukemia; 37.7% in the test with OVCAR-8 ovarian. Besides, the growth with OVCAR-4 ovarian was 70.5%; in the test on SK-OV-3 ovarian it was 8.53% (active); with IGROV1 ovarian it was 43.6%; in the test on OVCAR-3 ovarian, 25.3%; with BT-549 breast, 96.7%; in the test with MDA-MB-435 melanoma it was 86.4%. The growth with HCT-116 colon is 24.7%; in the test with HCC-2998 colon, 74.1%.

Turning to `O=C(/C=C/c1cccc(Br)c1)c1nc2ccccc2n1Cc1ccc(F)cc1`, the growth was 12.5% with 786-0 renal; 50.5% in the test with MALME-3M melanoma; 55.1% in the test with UACC-257 melanoma; 63.9% with SK-MEL-2 melanoma; 20.1% in the test with EKVX NSCLC; 47.3% in the test with SN12C renal. In addition, the growth in the test on TK-10 renal is 80.2%; with ACHN renal, 40.7%; in the test with CAKI-1 renal, 54.4%; with A498 renal, 116%; in the test on RPMI-8226 leukemia it was -24.7% (active); with OVCAR-8 ovarian, 28.2%. For the same compound, the growth in the test with OVCAR-4 ovarian is 54.8%; in the test on SK-OV-3 ovarian it was 81.2%; with IGROV1 ovarian it was 40.4%; in the test with OVCAR-3 ovarian it was 22.1%; in the test with BT-549 breast, 12.5%; with MDA-MB-435 melanoma, 11.6%. Besides, the growth in the test with HCT-116 colon was -41.1% (active); with HCC-2998 colon, 25%.
